Assay outcomes as filed in PubChem.
MPTP inh = inhibitors of mitochondrial permeability transition pore; isolated mouse mitochondria, Ca2+ swelling absorbance, 30 min; inhibition, % at 10 µM; 360,000 compounds, 1.4% hits;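 active = inhibition of 50% or more, scaled per plate between neutral and stimulator controls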;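 note: 0% = DMSO wells given calcium and 100% = 1 mM EGTA wells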
Pemphigus Ab inh = inhibitors of pemphigus antibody binding to human desmoglein-3; P32926; DSG3-coupled beads, scFv-anti-DSG3-GFP binding, flow cytometry; stronger effect = lower value; binding (percent of control), % at 10 µM; 310,000 compounds, 0.48% hits; AID 588358;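 active = binding more than 3 SD below its plate's average and above zero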
rCAG binder = r(CAG) repeat RNA binding. inhibition, % at 3 µM. TO-PRO-1 dye displacement fluorescence. 370,000 compounds, 1.3% hits;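 active = inhibition above the plate cutoff, the mean of all test compounds on that plate plus 3 SD, cut at about 35% in these data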;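 note: 0% = DMSO alone and 100% = 100 µM mitoxantrone as full dye displacement; higher means more dye released from RNA so lower well fluorescence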
ADAM17 inh = inhibits human ADAM17. AID 720648. recombinant ADAM17, EDANS/DABCYL FRET peptide cleavage. inhibition, % at 6.95 µM. P78536. 370,000 compounds, 0.83% hits;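 active = inhibition above the mean of compounds lying between control limits plus 3 SD, set per campaign, cut at about 8.5% in these data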;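 note: 0% = DMSO-only wells as the low control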
KLK7 zymogen act = proKLK7 (human) activation, primary screen; P49862; purified proKLK7, EDANS-DABCYL substrate fluorescence; 100% is mature enzyme control, 0% vehicle; activation, % at 7 µM; 370,000 compounds, 0.9% hits; AID 652039;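 active = activation above the mean of all tested compounds plus 3 SD, computed per campaign excluding outliers beyond control limits, cut at about 13% in these data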
ADAM10 inh = inhibitors of human ADAM10; inhibition, % at 7 µM; O14672; 370,000 compounds, 0.62% hits; recombinant ADAM10, EDANS/DABCYL FRET peptide cleavage, 3 h;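 active = inhibition above a per-campaign cutoff equal to the mean of compounds falling between control-based bounds plus 3 SD, cut at about 20% in these data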;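 note: 0% = DMSO wells while the 100% control is not disclosed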
Target sequence (O14672 214-748 limits assumed): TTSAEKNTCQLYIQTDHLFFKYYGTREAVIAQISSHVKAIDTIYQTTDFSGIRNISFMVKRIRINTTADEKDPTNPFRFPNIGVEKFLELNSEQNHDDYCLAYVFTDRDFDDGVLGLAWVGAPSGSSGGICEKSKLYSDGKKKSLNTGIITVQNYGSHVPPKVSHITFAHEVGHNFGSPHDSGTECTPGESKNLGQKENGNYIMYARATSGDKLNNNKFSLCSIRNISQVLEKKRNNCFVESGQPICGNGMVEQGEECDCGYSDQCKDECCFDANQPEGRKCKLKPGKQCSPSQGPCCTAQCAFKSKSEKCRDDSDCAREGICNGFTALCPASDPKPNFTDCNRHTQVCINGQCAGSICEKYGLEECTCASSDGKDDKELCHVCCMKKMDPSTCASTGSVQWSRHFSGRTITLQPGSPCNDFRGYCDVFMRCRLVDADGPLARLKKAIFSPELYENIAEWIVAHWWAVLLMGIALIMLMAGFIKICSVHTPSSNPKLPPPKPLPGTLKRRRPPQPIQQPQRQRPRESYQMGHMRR
Rh123 counter = membrane potential counter-screen of mitochondrial pore inhibitors. isolated mitochondria, Rhodamine 123 fluorescence. AID 624504. 5,000 compounds, 78% hits. shares compounds with MPTP inh. inhibition, % at 10 µM; in the data active = inhibition above about 22%;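 note: 0% = DMSO vehicle and 100% = positive control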
MPTP abs DR = MPTP inhibition, dose response swelling confirmation | shares compounds with MPTP inh | isolated mitochondria swelling, absorbance | IC50, µM | 780 compounds, 58% hits | AID 651561; in the data active = IC50 below about 20 µM
MPTP cs DR = active in counter-screen for permeability transition pore inhibitors; IC50, µM; AID 651564; isolated mitochondria counterscreen, fluorescence read-out; shares compounds with MPTP inh; 780 compounds, 49% hits; in the data active = IC50 below about 80 µM
* hit, by the source's call; i = inactive; ? = inconclusive; · = not tested or not shown. Compounds with a hit are over-represented: about 4.7% of the library has one in this group of screens.

SMILES | MPTP inh | Pemphigus Ab inh | rCAG binder | ADAM17 inh | KLK7 zymogen act | ADAM10 inh | Rh123 counter | others
Cc1ccc(S(=O)(=O)NC(=O)ON=Cc2ccc3c(c2)OCO3)cc1 | · | · | 3 | -4 | 0 | -5 | ·
Cc1c(O)ccc2c(CC(=O)N[C@@H](Cc3c[nH]c4ccccc34)C(=O)O)cc(=O)oc12 | -1 | 103 | 6 | -205 | -28 | -435 | ·
Cc1ccc(S(=O)(=O)N(C)C)cc1NC(=O)C1CCCC1 | 0 | 115 | 4 | -1 | 1 | -4 | ·
COc1ccc(C=NNC(=O)c2cc(-c3ccc(C)c(C)c3)n[nH]2)cc1OCc1ccccc1 | · | · | 15 | -6 | 1 | -7 | ·
COc1ccc(-n2c(COc3ccc(Cl)cc3)nnc2SCC(=O)c2ccc(-c3ccccc3)cc2)cc1 | · | · | 7 | 8 | -1 | 11 | ·
CCOC(=O)c1sc(-c2ccccc2)cc1NC(=O)Nc1ccc([N+](=O)[O-])cc1 | 87* | · | 9 | 0 | 0 | -4 | -5 | MPTP abs DR=i;MPTP cs DR=<2.5*
CCc1ccc(CN(C)C(=O)c2cc(COc3ccc(-n4cncn4)cc3)on2)cc1 | 59* | 100 | -2 | 6 | 1 | 15 | 78*
CCCC(NC(=O)Cc1c(C)c2cc3c(C)c(C)oc3c(C)c2oc1=O)C(=O)N[C@@H](Cc1ccccc1)C(=O)O (stereo partly drawn) | 0 | 99 | 16 | -40 | -2 | -154 | ·
Cc1onc(-c2ccccc2)c1C(=O)OCc1nnc(-c2ccc([N+](=O)[O-])cc2)o1 | 0 | 106 | 6 | -8 | 0 | -2 | ·
Cc1cc(OCC(=O)Nc2ccncc2)ccc1Br | 59* | 104 | -1 | -1 | 0 | 1 | 111*
COc1ccc(C2=Nc3ccccc3N(C(=O)c3ccc(C(F)(F)F)cc3)C2C(=O)Nc2c(C)cccc2C)cc1 (stereo not drawn) | 4 | · | 9 | 1 | -10 | -13 | ·
O=C(NCc1ccc2c(c1)CCO2)Nc1cccc(C(F)(F)F)c1 | 67* | 96 | -2 | 1 | 1 | 1 | 83*
COc1ccc(S(=O)(=O)N2CCOCC2)cc1NC(=O)CNC(=O)c1cccs1 | -2 | ? | 5 | -5 | 0 | -6 | ·
CC1CCN(c2ccc(C(=O)O)cc2NS(=O)(=O)c2ccccc2)CC1 | · | · | 17 | 0 | 0 | -5 | ·
O=C(NCc1cccc(C(F)(F)F)c1)c1[nH]c(C(F)(F)F)nc1-c1ccccc1 | 51* | · | · | · | · | · | 99*
c1ccc(-c2csc3ncnc(NCc4ccccn4)c23)cc1 | 62* | · | -4 | -5 | 0 | -8 | 33*
CN(c1ccccc1)S(=O)(=O)c1ccc(NC(=O)CC(=O)c2ccccc2)cc1 | 57* | · | 18 | 1 | -1 | 2 | 93*
CCNC(=S)NNC(=O)c1cc(-c2ccc(OC)cc2)nc2ccccc12 | 4 | 98 | 32 | -50 | 7 | -176 | ·
CC(=O)Nc1ccc(S(=O)(=O)Oc2ccc(N3C(=O)C4CCCCC4C3=O)cc2)cc1 (stereo not drawn) | 83* | 105 | 4 | -3 | 0 | -11 | 52*
COc1cc2[nH]c(=O)c(C(=O)NCc3ccc(F)cc3)c(O)c2cc1OC | 0 | 100 | 3 | 0 | -1 | -10 | ·
COc1ccccc1CCNC(=O)Nc1cccc([N+](=O)[O-])c1 | 68* | 108 | 0 | 0 | 0 | -5 | 77*
Cc1ccc(-c2[nH]ncc2/C=N/n2c(COc3ccccc3)nc3ccccc3c2=O)cc1 | -1 | 77 | 8 | 1 | 1 | 2 | ·
CCOC(=O)C1(CCOc2ccccc2)CCN(Cc2cccc(OC)c2OC)CC1 | 75* | 113 | -1 | -1 | 1 | 2 | 33*
O=C(COC(=O)C12CC3CC(CC(O)(C3)C1)C2)Nc1ccc(OC(F)F)cc1 | -3 | 96 | -3 | 0 | 0 | -6 | ·
CC(C)(C)OC(=O)NCCCCCc1cn([C@@H](CO)C(=O)NCCCCCCCCCCC(=O)N2CCN(C(=O)OC(C)(C)C)CC2)nn1 | 99* | 105 | 8 | 4 | 0 | 0 | 109*
